Assay results: the supplement of paper PMC10981050
Values joined by “and” are separate entries in the source; they are usually repeats but may differ in a detail not shown here. Equal values may be shown once. Where a name gives a salt, the structure may show the parent alone.

Columns and labels:
Assay in all cases: cell viability relative to vehicle control; higher = less cytotoxic
Details in all cases: 10 µM
K562 = tested on: K562
Summary of the method: (§1)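 CRISPR-edited mutant clones and isogenic wild-type clones from four leukaemia lines were screened against Selleck bioactive, kinase and epigenetic probe libraries, with identity-inconsistent compounds excluded. Each compound was acoustically dispensed at a single 10 µM dose into 384-well plates holding 2000 cells in 50 µL medium per well. After 48 h the supernatant was removed and CellTiter-Glo luminescence was read. Viability was expressed as percent of the on-plate vehicle control and analysed in Genedata Screener.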

MARIMO = tested on: MARIMO
Summary of the method: as §1

MOLM14 = tested on: MOLM14
Summary of the method: as §1

OCI-AML2 = tested on: OCI-AML2
Summary of the method: as §1

Compound	cell viability (K562; SRSF2 genotype: SRSF2 P95H/wt)	cell viability (K562; SRSF2 genotype: SRSF2 wt/wt) [%]	cell viability (MARIMO; SRSF2 genotype: SRSF2 P95H/wt) [%]	cell viability (MARIMO; SRSF2 genotype: SRSF2 wt/wt) [%]	cell viability (MOLM14; SRSF2 genotype: SRSF2 P95H/wt) [%]	cell viability (MOLM14; SRSF2 genotype: SRSF2 wt/wt) [%]	cell viability (OCI-AML2; SRSF2 genotype: P95H/wt) [%]	cell viability (OCI-AML2; SRSF2 genotype: wt/wt) [%]
NNc1nncc2ccccc12 [Hydralazine hydrochloride]	99.2% and 101%	96.3	97.6	101	98.1	99	106	87
CO/N=C(\C(=O)N[C@@H]1C(=O)N2C(C(=O)O)=C(CSC(=O)c3ccco3)CS[C@H]12)c1csc(N)n1 [Ceftiofur hydrochloride]	98.4% and 82.1%	83.7	89.1	93.9	91.5	93.5	93.4	95.4
COc1ccc(-n2nc(C(N)=O)c3c2C(=O)N(c2ccc(N4CCCCC4=O)cc2)CC3)cc1 [Apixaban]	99.3% and 102%	103	97.9	112	107	105	98	96.7
Cc1ccc(C(=O)N(CCCN)[C@@H](c2nc3cc(Cl)ccc3c(=O)n2Cc2ccccc2)C(C)C)cc1	0.81% and 1.13%	0.6	0.37	0.68	0.2	0.34	0.16	0.25
CCOC(=O)c1cnc2ccc(-c3cncc(NS(=O)(=O)c4ccccc4)c3)cn12	22.4% and 35.9%	34.2	17.1	20	3.14	4.38	2.77	9.47
O=C1c2cccc(O)c2C(=O)c2c(O)cc(CO)cc21 [Aloe-emodin]	92.1% and 94.9%	83.3	95.1	94.8	92.4	95.5	82.5	76.4
CCn1cc(C(=O)O)c(=O)c2ccc(C)nc21 [Nalidixic acid (NegGram)]	96.8% and 104%	106	107	101	105	109	104	91.1
Cc1c(-c2ccc(C(N)=O)c3[nH]c4cc(C(C)(C)O)ccc4c23)cccc1-n1cnc2ccccc2c1=O	80.1% and 89.9%	92.2	73.5	66.2	48.4	54.8	43.6	46.2
O=C(O)/C=C/c1ccc(Cn2ccnc2)cc1 [Ozagrel HCl]	97.6%	96.3	92.8	109	98.8	103	92.6	105
N#CC(=Cc1ccc(O)c(O)c1)C(=O)NCc1ccccc1 [AG-490 (Tyrphostin B42)]	101% and 99.8%	91	78.5	92.8	95.9	103	90.4	93.7
COc1ccc(CCO[C@@H]2O[C@H](CO[C@@H]3OC[C@H](O)[C@H](O)[C@H]3O)[C@@H](OC(=O)/C=C/c3ccc(O)c(OC)c3)[C@H](O[C@@H]3O[C@@H](C)[C@@H](O)[C@@H](O)[C@H]3O)[C@H]2O)cc1O [Angoroside C]	107% and 103%	111	101	96.2	113	106	105	95.5
Nc1ncnc2c1C(=O)N(c1ccc([C@H]3CC[C@H](CC(=O)O)CC3)cc1)CCO2	107% and 104%	110	105	107	105	105	108	123
C=CC(=O)Nc1ccc2ncnc(Nc3cccc(Br)c3)c2c1	66% and 72.7%	71.1	70	86.8	61.6	81.3	50	50.9
c1cncc(CN2CCC(n3ncc4c(N5CCOCC5)nc(-c5ccc6[nH]ccc6c5)nc43)CC2)c1	41.8% and 44.3%	51	3.19	6.42	35	25	26.2	29.1
CO[C@@H](C)Cn1c(=O)n(C)c2cnc3ccc(-c4cncc(C(C)(C)O)c4)cc3c21	34.4% and 40.7%	35	38.5	35.8	18.6	19.2	5.3	13.6
COC(=O)[C@H](CCSC)NC(=O)c1ccc(NC[C@@H](N)CS)cc1-c1ccccc1	104% and 105%	110	77.4	78.5	83.4	90.1	113	113
COc1cc(C(=O)O)ccc1O [Vanillic acid]	103% and 97.7%	111	98.9	105	102	108	104	113
COC(=O)CNC(=O)C(=O)OC	93% and 96.6%	96.3	89.1	90.8	92.6	94.5	56.9	64.9
CCOc1cc(C(=O)N2CCC(N3CCN(C)CC3)CC2)ccc1Nc1ncc2c(n1)N(C1CCCC1)c1ccccc1C(=O)N2C	10.3% and 7.13%	15.2	35.2	35.2	0.3	0.37	2.24	10.6
S=c1nc[nH]c2nc[nH]c12 [6-Mercaptopurine (6-MP) Monohydrate]	70.9% and 60.5%	39.7	104	96.8	87.4	71.8	103	94.1

Compound	cell viability (K562; SRSF2 genotype: SRSF2 P95H/wt)	cell viability (K562; SRSF2 genotype: SRSF2 wt/wt) [%]	cell viability (MARIMO; SRSF2 genotype: SRSF2 P95H/wt) [%]	cell viability (MARIMO; SRSF2 genotype: SRSF2 wt/wt) [%]	cell viability (MOLM14; SRSF2 genotype: SRSF2 P95H/wt) [%]	cell viability (MOLM14; SRSF2 genotype: SRSF2 wt/wt) [%]	cell viability (OCI-AML2; SRSF2 genotype: P95H/wt) [%]	cell viability (OCI-AML2; SRSF2 genotype: wt/wt) [%]
NC(=O)c1[nH]cnc1N [4-Amino-5-imidazolecarboxamide]	101% and 104%	105	101	107	99.1	108	97.3	108
CC(C)n1cnc2c(NCCc3ccc(O)cc3)nc(-c3csc4ccccc34)nc21 [StemRegenin 1]	50.9% and 50.1%	56	84.6	92.4	64.5	89.6	86.8	83.5
COC(=O)C1=CO[C@@H](O)[C@@H]2C(CO)=CC[C@H]12 [Genipin]	94.8% and 97.4%	95.1	71.1	85.7	78	90.4	26.4	41.1
O=c1ncn2nc(Sc3ccc(F)cc3F)ccc2c1-c1c(Cl)cccc1Cl	84.8% and 86.8%	83.6	77.9	84	82.1	92.9	64.1	68.6
O=C1C2=C(CCN(Cc3ccccc3)C2)N2CCN=C2N1Cc1ccc(C(F)(F)F)cc1	39% and 40.3%	34	43	36.9	31.1	34.1	22.3	22.3
Cc1cc(N2CCCCC2)nc2ccccc12	97% and 102%	98.3	93.6	106	98.8	109	96.6	103
Cn1cc(C(=O)Nc2ccc3c(c2)OCCO3)c2ccccc2c1=O	88.4% and 81.6%	81.2	80.4	83.5	84.3	82.8	80.3	95.8
C=C(c1ccc(C(=O)O)cc1)c1cc2c(cc1C)C(C)(C)CCC2(C)C [Bexarotene]	84.9% and 95.7%	87.6	85.7	106	89.4	103	33.3	63.5
C[C@@H](O[C@H]1OCCN(Cc2nn(P(=O)(O)O)c(=O)[nH]2)[C@H]1c1ccc(F)cc1)c1cc(C(F)(F)F)cc(C(F)(F)F)c1 [Fosaprepitant dimeglumine salt]	52.4% and 55.7%	57	53.1	52.6	60.9	65	52.4	58
Cn1c(=O)cc(N2CCC[C@@H](N)C2)n(Cc2ccccc2C#N)c1=O	96.9% and 97.8%	88.7	94	97.1	91.3	98.3	98	101
CNC(=O)c1cc(Oc2ccc(NC(=O)Nc3ccc(Cl)c(C(F)(F)F)c3)cc2)ccn1 [Sorafenib Tosylate]	7.11% and 11.7%	11.8	35.8	29.3	9.9	11.5	9.8	11.3
C=CC(=O)N1CCN(C(=O)CNc2cc(I)c(Cl)cc2O)CC1 [K-Ras(G12C) inhibitor 12]	78.9% and 84.7%	75.2	79.8	83.6	62.9	81.2	93.3	88.1
Cn1c(=O)c2[nH]cnc2n(C)c1=O [Aminophylline (Truphylline)]	91.1% and 89.1%	89.2	83.4	95.7	86.8	89.8	88.9	102
Oc1cc(O)c2c(c1)OC(c1ccc(O)c(O)c1)C(O)C2 (single isomer, unassigned; (+)) [(+)-Catechin hydrate]	103% and 94.1%	103	106	103	104	104	104	108
N=C(N)N [Guanidine (Aminoformamidine) HCl]	94.2% and 97%	103	104	98.3	97	98.7	102	98.1
COC(=O)c1ccc(O)c(OC)c1 [Methyl Vanillate]	101% and 96.9%	102	90.7	104	103	103	95.2	107
CC(C)=CCC[C@](C)(O[C@@H]1O[C@H](CO[C@@H]2O[C@H](CO)[C@@H](O)[C@H](O)[C@H]2O)[C@@H](O)[C@H](O)[C@H]1O)[C@H]1CC[C@]2(C)[C@@H]1[C@H](O)C[C@@H]1[C@@]3(C)CC[C@H](O[C@@H]4O[C@H](CO)[C@@H](O)[C@H](O)[C@H]4O[C@@H]4O[C@H](CO)[C@@H](O)[C@H](O)[C@H]4O)C(C)(C)[C@@H]3CC[C@]12C [Ginsenoside Rb1]	103% and 102%	105	103	112	103	102	101	111
Oc1ccc(OC2CCCCO2)cc1 (configuration not stated) [Deoxyarbutin]	104% and 99.3%	105	84.6	93.3	83.3	81.9	87.4	83.2
CC(=O)NC(Cc1ccc(O)cc1)C(=O)NC(CCCN=C(N)N)C(=O)NC(Cc1ccccc1)C(N)=O (configuration not stated)	87.2% and 83.5%	85.6	84.2	88.4	87.3	85.4	87.9	87.5
